A number with no mark means an inactive call. Some of the results follow. Activity calls are given as the source filed them. Cut-off read from the data, not from the text of the source, unless noted: active = inhibition above about 23%; inactive = the rest.

Test [1] deals with Neuropeptide Y receptor type 2 (Homo sapiens) (UniProt P49146). The experiment in a line: human Y2 receptor positive modulation or activation – cell-based, confirmation (AID 1539; in the data active = activation above about 33%). As to conditions: cell-based NPY-Y2 potentiator/agonist assay; at 3.6 µM; stronger effect = higher value.
Test [2] concerns the target Neuropeptide Y receptor type 1 (Homo sapiens) (UniProt P25929). The experiment in a line: human Y1 receptor positive modulation or activation – cell-based, fluorescence, counter-screen for NPY-Y2 potentiator project (AID 1651; in the data active = activation above about 45%;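 note: cells stimulated with submaximal NPY then isoproterenol with phosphodiesterase inhibitor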). As to conditions: Y1 HEK293-CNG cells, membrane potential fluorescence; at 3.6 µM; stronger effect = higher value.
Test [3] has the same target. The experiment in a line: human Y1 receptor agonism, CNGC membrane potential – cell-based, fluorescence, selectivity assay for NPY-Y2 potentiator project (AID 1702;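 active = activation above the mean of DMSO-only control wells plus 3 SD, cut at about 18% in these data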;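 note: cells stimulated with 1 µM isoproterenol plus the PDE inhibitor Ro 20-1724; 0% = isoproterenol with DMSO and no NPY and 100% = 40 nM NPY; Y1 agonists lower the membrane potential dye signal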). The note with it: HEK293 Y1-CNGC, at 3.6 µM, stronger effect = higher value.
Test [4] can be described thus: blockers of isoproterenol-driven CNG channel signal – cell-based, HEK293-CNG parental, membrane potential fluorescence, counter-screen for NPY-Y2 potentiator project (AID 1703;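 active = inhibition above the control-well mean plus 3 SD of those wells, cut at about 22% in these data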;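 note: 0% = DMSO with isoproterenol and 100% = DMSO without isoproterenol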). As to conditions: isoproterenol cAMP, at 3.6 µM, stronger effect = higher value. On the technique in general: A counterscreen serves to expose hits that act by an unwanted route or on another target.
Test [5] has as its target Neuropeptide Y receptor type 2 (Homo sapiens) (UniProt P49146). The experiment in a line: agonism at human Y2 receptor without NPY – cell-based, fluorescence, counter-screen for NPY-Y2 potentiator project (AID 1710;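 active = activation above the mean of solvent-only control wells plus 3 SD, cut at about 10% in these data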;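 note: cells stimulated by isoproterenol with no NPY added so direct agonism is tested; 0% = DMSO with isoproterenol alone and 100% = NPY at EC100 plus isoproterenol; agonism lowers probe fluorescence through less cAMP and CNG channel opening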). As to conditions: HEK293 Y2/CNGC cells, membrane potential fluorescence, agonist mode; at 3.6 µM; stronger effect = higher value.
The target in test [6] is Photoreceptor-specific nuclear receptor (Homo sapiens) (UniProt Q9Y5X4). The experiment in a line: retest of NR2E3-NCOR disrupting agonists – cell-based, luminescence, CHO-S two-hybrid, confirmation (AID 624378;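 active = average inhibition above a cutoff equal to the mean inhibition of all tested compounds plus one SD, cut at about 70% in these data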;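 note: 0% = DMSO in NR2E3 cells and 100% = DMSO in cells lacking NR2E3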). As to conditions: CHO-S mammalian two-hybrid NR2E3-NCOR, luciferase luminescence; at 3.98 µM; stronger effect = higher value.
Test [7] can be described thus: nonselective effects on VP16 transactivation – cell-based, luminescence, CHO-S, high throughput, counter-screen for NR2E3 agonist project, confirmation (AID 624379;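 active = mean inhibition above a cutoff equal to the average over all tested compounds plus one standard deviation, cut at about 70% in these data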;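 note: 0% = DMSO with VP16-transfected cells and 100% = DMSO with cells lacking VP16; higher means less reporter light so more repression of VP16 activity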). The note with it: CHO-S GAL4-VP16 luciferase reporter, at 3.98 µM, stronger effect = higher value.
Test [8] can be described thus: suppression of KLF5 promoter-driven luciferase – DLD-1 cells, luminescence, confirmation (AID 1834;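 active = inhibition above a set limit taken from the earlier primary screen, cut at about 63% in these data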;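 note: 0% = DMSO wells and 100% = LY294002 at 200 µM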). The note with it: DLD-1 KLF5 promoter firefly luciferase reporter, at 4 µM, stronger effect = higher value. A general note: A reporter such as luciferase makes a cellular process visible.
Test [9] can be described thus: IEC-6 intestinal cell killing – luminescence, triplicate, cytotoxicity control for KLF5 inhibitor project (AID 1905).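 Note: cells exposed to compounds for 48 hours before viability read.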 The note with it: IEC-6 rat intestinal cells, viability luminescence; at 4 µM; stronger effect = higher value.
The target in test [10] is Nuclear receptor coactivator 3 (Homo sapiens) (UniProt Q9Y6Q9). The experiment in a line: NCOA3 GAL4-fusion reporter inhibition – cell-based, luminescence, quadruplicate, confirmation (AID 588792;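 active = mean inhibition over 43.08%, the solvent-only control mean plus 3 SD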;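 note: 0% = DMSO treated cells and 100% = gossypol at 36 µM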). As to conditions: HEK293 GAL4-SRC3 luciferase reporter, at 3.6 µM, stronger effect = higher value.
Test [11] has as its system transactivating tegument protein VP16 (Human herpesvirus 1), Gal4-VP16 luciferase reporter. The experiment in a line: repression of VP16-driven luciferase reporter – cell-based, luminescence, high throughput, counter-screen for SRC3 inhibitor project (AID 588794; in the data active = inhibition above about 30%). The note with it: mammalian cells, at 3.6 µM, stronger effect = higher value.
In test [12] the target is Nuclear receptor coactivator 1 (Homo sapiens) (UniProt Q15788). The experiment in a line: NCOA1 GAL4-fusion reporter inhibition – cell-based, luminescence, quadruplicate, confirmation (AID 588820;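 active = mean inhibition above 46.68%, the untreated control wells mean plus 3 SD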;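 note: 0% = DMSO wells and 100% = gossypol 36 µM treated wells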). The note with it: HEK293 GAL4-SRC1 luciferase reporter, at 3.6 µM, stronger effect = higher value.
Test [13] can be described thus: repression of VP16-driven luciferase reporter – cell-based, luminescence, high throughput, counter-screen for SRC1 inhibitor project (AID 588824; in the data active = inhibition above about 25%). As to conditions: cell-based VP16 transactivation luciferase luminescence; at 3.6 µM; stronger effect = higher value.
The nature of test [14]: StAR promoter reporter inhibitors, counter-screen for LRH-1 inverse agonist project, cell-based, luminescence, high throughput (AID 651611; in the data active = inhibition above about 28%). As to conditions: StAR promoter luciferase reporter counterscreen, at 3.6 µM, stronger effect = higher value.
Test [15] concerns the target Nuclear receptor subfamily 5 group A member 2 (Homo sapiens) (UniProt O00482). The experiment in a line: NR5A2 activity suppression in reporter cells – cell-based, luminescence, confirmation (AID 651613; in the data active = inhibition above about 42%;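 note: HEK293T cells co-transfected with LRH-1 and StAR promoter luciferase reporter; 0% = vehicle wells and 100% = parental cells lacking receptor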). As to conditions: cell-based LRH-1 luciferase reporter, inverse agonism; at 3.6 µM; stronger effect = higher value.
Test [16] concerns the target Steroidogenic factor 1 (Homo sapiens) (UniProt Q13285). The experiment in a line: inverse agonism at SF1 nuclear receptor – cell-based, luminescence, high throughput, counter-screen for LRH-1 inverse agonist project (AID 651614; in the data active = inhibition above about 44%;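 note: cells cotransfected with StAR promoter reporter and SF1 expression vector; 0% = vehicle on cells with receptor and 100% = vehicle on cells lacking receptor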). The note with it: cell-based SF1 luciferase reporter, at 3.6 µM, stronger effect = higher value.
Test [17] in a line: compounds suppressing VP16-driven luciferase signal – cell-based, luminescence, high throughput, counter-screen for LRH-1 inverse agonist project (AID 651615; in the data active = inhibition above about 33%). The note with it: Gal4-VP16 luciferase reporter cells, at 3.6 µM, stronger effect = higher value.
Test [18] has as its system transactivating tegument protein VP16 (Human herpesvirus 1). The experiment in a line: compounds suppressing VP16-driven luciferase signal – cell-based, luminescence, single concentration, counter-screen for SRC2 inhibitor project (AID 652007; in the data active = inhibition above about 36%). The note with it: cell-based VP16 transactivation luciferase reporter, at 8.9 µM, stronger effect = higher value.
Test [19] addresses Nuclear receptor coactivator 2 (Homo sapiens) (UniProt Q15596). The experiment in a line: inhibition of GAL4-SRC2 driven luciferase expression – cell-based, luminescence, HEK293, triplicate, confirmation (AID 652008;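 active = mean inhibition above 46.5%, the solvent-only control mean plus 3 SD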;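 note: 0% = DMSO-treated cells and 100% = Gossypol at 36 µM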). As to conditions: HEK293 GAL4-SRC2 luciferase reporter, at 8.9 µM, stronger effect = higher value.
Test [20] can be described thus: VP16-driven transactivation reporter suppression – cell-based, luminescence, HEK293, counter-screen for COUP-TFII antagonist project (AID 687007; in the data active = inhibition above about 13%). The note with it: HEK293 Gal4-VP16 luciferase reporter, at 8.5 µM, stronger effect = higher value.
Test [21] addresses COUP transcription factor 2 (Homo sapiens) (UniProt P24468). The experiment in a line: retest of COUP-TFII reporter suppressors – cell-based, luciferase reporter, HEK293, triplicate, confirmation (AID 687008;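 active = mean inhibition over three repeats above a set limit taken from the earlier primary screen, cut at about 38% in these data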;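 note: 100% = cells given the luciferase reporter alone without the COUP-TF2 vector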). As to conditions: HEK293 NGFI-A luciferase reporter, luminescence; at 8.5 µM; stronger effect = higher value.
The target in test [22] is Galanin receptor type 2 (Homo sapiens) (UniProt O43603). The experiment in a line: blockers of human galanin receptor 2 – cell-based, confirmation (AID 866; in the data active = inhibition above about 27%;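 note: cells stimulated with galanin at about its EC80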). The note with it: GALR2-expressing cells, antagonist mode, at 4 µM, stronger effect = higher value.
Test [23] can be described thus: nonspecific BLA reporter inhibition – CHO NFAT-bla cells, FRET readout, counter-screen for GALR2 antagonist project, confirmation (AID 867;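 active = inhibition above the mean inhibition across tested compounds plus 3 SD, cut at about 27% in these data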;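 note: 0% = 500 nM thapsigargin stimulated wells and 100% = unstimulated BSA only wells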). The note with it: beta-lactamase FRET, thapsigargin-stimulated, at 4.2 µM, stronger effect = higher value.
Test [24] concerns the target Sphingosine 1-phosphate receptor 4 (Homo sapiens) (UniProt O95977). The experiment in a line: blockers of human S1P4 signalling – cell-based, confirmation (AID 1524; in the data active = inhibition above about 30%). The note with it: S1P4-expressing cell line, antagonist mode, reporter read-out; at 4.98 µM; stronger effect = higher value.
The target in test [25] is Sphingosine 1-phosphate receptor 1 (Homo sapiens) (UniProt P21453). The experiment in a line: blockade of human S1P1 receptor – cell-based, counter-screen for S1P4 antagonist project (AID 1564; in the data active = inhibition above about 40%;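 note: receptor stimulated with S1P near its EC80; 0% = agonist stimulated wells and 100% = vehicle only wells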). As to conditions: cell-based S1P1 antagonist counterscreen, at 4.98 µM, stronger effect = higher value.
For test [26], the target named is Receptor-interacting serine/threonine-protein kinase 2 (Homo sapiens) (UniProt O43353). The experiment in a line: inhibitors of RIPK2 association with NOD2 – fluorescence, CHO cells, BLA complementation, triplicate, confirmation (AID 624370;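 active = mean inhibition across replicates above a set limit taken from the earlier primary screen, cut at about 21% in these data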;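 note: 0% = DMSO-only wells and the high end = clavulanate BLA-blocked wells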). The note with it: CCF4 FRET, at 4.98 µM, stronger effect = higher value.
Test [27] can be described thus: BLA reporter readout interference – cell-based, CHO-K1 CMV-bla, CCF4 FRET, fluorescence, artefact control for NOD2-RIPK2 interaction inhibitor project, confirmation (AID 624371;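 active = mean inhibition above the low-control mean inhibition plus three low-control SD, cut at about 11% in these data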;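 note: 0% = DMSO only wells and 100% = clavulanate high control wells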). As to conditions: CCF4 FRET ratio, counterscreen, at 4.98 µM, stronger effect = higher value.

Chain of Neuropeptide Y receptor type 1 (Homo sapiens) (P25929 whole entry, looked up): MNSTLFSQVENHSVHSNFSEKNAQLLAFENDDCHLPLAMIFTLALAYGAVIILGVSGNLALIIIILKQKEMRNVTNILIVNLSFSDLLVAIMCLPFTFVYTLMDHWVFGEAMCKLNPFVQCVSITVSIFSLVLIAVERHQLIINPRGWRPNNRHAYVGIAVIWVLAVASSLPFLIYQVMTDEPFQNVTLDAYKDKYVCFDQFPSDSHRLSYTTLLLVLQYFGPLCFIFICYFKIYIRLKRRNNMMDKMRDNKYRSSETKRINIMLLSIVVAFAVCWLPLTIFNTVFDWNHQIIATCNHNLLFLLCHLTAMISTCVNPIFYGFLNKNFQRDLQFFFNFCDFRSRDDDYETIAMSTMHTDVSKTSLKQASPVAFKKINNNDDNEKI
Chain of Sphingosine 1-phosphate receptor 4 (Homo sapiens) (O95977 whole entry, looked up): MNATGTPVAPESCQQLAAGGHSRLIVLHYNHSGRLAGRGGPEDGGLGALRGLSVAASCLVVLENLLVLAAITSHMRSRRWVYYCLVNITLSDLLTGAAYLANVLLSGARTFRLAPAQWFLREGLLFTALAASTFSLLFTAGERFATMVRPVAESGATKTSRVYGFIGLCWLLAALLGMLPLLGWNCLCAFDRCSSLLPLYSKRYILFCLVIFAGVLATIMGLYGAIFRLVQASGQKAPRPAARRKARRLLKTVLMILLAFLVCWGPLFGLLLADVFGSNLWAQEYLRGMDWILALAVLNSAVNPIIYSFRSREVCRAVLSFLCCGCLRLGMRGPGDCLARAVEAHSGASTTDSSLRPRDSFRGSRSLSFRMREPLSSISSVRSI
Chain of Neuropeptide Y receptor type 2 (Homo sapiens) (P49146 whole entry, looked up): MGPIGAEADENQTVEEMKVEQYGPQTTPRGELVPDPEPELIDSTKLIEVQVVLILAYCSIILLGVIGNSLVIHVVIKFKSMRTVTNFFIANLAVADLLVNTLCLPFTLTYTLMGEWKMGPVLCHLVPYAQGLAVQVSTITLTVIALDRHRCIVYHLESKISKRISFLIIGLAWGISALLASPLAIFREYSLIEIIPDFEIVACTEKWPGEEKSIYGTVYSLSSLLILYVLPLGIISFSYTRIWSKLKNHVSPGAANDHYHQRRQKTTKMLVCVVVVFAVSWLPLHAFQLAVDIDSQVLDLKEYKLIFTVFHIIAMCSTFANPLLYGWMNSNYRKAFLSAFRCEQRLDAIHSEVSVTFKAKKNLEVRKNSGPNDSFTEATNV
Chain of Sphingosine 1-phosphate receptor 1 (Homo sapiens) (P21453 whole entry, looked up): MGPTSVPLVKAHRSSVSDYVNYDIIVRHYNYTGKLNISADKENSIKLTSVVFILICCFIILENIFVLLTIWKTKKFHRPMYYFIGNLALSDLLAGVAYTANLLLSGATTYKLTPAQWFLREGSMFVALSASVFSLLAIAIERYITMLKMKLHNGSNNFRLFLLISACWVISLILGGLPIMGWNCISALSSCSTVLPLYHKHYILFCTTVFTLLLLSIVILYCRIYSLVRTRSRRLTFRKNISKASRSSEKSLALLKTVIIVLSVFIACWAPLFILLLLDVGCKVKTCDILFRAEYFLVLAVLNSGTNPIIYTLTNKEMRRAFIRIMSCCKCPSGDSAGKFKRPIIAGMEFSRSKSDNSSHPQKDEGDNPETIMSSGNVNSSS
Chain of Nuclear receptor coactivator 1 (Homo sapiens) (Q15788 whole entry, looked up, the tested form may be a part): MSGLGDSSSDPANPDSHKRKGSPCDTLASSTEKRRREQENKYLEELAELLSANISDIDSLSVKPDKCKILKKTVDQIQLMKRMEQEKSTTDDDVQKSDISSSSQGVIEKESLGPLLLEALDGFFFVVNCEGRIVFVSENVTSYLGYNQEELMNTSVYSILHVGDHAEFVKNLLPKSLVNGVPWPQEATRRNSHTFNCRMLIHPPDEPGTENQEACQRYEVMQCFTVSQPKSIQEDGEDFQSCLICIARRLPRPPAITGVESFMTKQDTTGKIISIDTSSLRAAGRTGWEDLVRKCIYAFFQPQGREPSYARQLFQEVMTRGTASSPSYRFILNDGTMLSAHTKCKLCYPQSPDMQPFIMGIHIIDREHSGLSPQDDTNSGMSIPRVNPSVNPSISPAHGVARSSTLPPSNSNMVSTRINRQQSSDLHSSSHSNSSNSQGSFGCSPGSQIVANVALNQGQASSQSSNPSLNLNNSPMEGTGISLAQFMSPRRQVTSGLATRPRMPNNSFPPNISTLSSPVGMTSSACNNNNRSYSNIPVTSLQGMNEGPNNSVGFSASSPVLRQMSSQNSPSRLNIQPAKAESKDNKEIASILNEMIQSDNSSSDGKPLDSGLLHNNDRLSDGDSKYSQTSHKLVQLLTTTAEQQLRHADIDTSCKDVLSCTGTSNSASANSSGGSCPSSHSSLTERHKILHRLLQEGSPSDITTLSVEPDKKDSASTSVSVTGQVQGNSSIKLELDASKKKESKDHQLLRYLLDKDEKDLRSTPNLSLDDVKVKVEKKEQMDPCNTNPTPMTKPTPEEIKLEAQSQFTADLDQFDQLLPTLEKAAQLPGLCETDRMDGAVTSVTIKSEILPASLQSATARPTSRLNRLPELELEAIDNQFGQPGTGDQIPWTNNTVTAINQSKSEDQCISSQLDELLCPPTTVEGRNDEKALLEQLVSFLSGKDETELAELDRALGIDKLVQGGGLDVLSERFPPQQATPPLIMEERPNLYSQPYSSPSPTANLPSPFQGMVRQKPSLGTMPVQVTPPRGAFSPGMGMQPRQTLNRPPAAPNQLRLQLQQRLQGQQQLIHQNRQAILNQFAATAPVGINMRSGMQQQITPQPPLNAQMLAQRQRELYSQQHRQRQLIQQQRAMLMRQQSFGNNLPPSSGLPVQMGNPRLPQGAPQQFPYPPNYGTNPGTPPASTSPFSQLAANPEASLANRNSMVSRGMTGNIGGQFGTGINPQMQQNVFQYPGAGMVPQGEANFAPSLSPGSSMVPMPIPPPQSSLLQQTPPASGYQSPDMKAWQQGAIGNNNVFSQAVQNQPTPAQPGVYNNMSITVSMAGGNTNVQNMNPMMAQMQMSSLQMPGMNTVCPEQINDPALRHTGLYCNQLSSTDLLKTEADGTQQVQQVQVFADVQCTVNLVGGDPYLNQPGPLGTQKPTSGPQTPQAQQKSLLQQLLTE
Chain of Photoreceptor-specific nuclear receptor (Homo sapiens) (Q9Y5X4 whole entry, looked up): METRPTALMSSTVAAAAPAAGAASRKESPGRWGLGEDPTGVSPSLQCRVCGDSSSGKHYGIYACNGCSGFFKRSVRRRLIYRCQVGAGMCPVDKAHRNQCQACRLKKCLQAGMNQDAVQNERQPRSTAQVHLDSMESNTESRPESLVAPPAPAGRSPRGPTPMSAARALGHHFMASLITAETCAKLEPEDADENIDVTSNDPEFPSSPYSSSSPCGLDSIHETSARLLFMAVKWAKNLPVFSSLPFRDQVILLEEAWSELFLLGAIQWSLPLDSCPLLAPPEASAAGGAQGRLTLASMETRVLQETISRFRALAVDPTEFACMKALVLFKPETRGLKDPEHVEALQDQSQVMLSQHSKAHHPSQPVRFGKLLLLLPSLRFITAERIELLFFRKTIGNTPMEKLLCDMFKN
Chain of Nuclear receptor coactivator 3 (Homo sapiens) (Q9Y6Q9 whole entry, looked up, the tested form may be a part): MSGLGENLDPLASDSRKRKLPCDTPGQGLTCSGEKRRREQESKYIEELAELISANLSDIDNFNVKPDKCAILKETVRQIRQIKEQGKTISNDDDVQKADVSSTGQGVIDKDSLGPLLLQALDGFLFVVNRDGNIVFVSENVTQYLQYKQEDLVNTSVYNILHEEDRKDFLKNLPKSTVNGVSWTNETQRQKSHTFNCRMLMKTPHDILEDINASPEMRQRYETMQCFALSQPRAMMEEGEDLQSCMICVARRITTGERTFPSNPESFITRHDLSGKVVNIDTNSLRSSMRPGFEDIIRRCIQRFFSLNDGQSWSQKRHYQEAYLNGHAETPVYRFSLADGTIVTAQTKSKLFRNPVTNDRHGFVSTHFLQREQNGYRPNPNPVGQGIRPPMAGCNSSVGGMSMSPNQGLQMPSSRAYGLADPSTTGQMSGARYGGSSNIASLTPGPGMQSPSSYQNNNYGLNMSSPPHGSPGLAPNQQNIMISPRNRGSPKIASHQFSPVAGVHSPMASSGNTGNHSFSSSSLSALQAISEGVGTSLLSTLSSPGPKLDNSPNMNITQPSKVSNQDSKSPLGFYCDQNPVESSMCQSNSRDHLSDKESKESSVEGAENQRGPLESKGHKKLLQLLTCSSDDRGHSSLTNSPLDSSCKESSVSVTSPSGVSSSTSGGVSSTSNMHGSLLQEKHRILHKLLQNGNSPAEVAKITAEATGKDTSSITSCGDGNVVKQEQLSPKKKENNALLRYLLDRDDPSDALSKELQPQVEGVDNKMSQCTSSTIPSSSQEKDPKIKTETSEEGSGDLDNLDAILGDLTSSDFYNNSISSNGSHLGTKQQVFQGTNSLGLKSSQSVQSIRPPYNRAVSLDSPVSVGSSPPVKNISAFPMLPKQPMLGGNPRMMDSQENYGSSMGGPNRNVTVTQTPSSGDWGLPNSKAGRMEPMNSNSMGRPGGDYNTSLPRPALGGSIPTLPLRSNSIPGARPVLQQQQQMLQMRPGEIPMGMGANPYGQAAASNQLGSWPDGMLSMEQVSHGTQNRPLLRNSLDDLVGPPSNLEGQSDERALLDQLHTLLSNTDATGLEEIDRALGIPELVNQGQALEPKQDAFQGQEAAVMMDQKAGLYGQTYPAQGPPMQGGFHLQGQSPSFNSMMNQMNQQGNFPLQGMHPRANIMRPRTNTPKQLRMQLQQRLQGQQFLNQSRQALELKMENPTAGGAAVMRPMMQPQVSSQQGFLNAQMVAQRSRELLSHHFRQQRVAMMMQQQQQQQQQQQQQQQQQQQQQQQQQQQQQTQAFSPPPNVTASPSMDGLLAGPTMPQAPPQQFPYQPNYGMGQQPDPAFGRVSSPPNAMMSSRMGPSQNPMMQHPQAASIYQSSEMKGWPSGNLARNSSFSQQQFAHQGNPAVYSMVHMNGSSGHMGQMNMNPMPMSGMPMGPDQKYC

For the compound `COc1cc(NC(=O)c2ccccc2NS(=O)(=O)c2ccc(Cl)s2)cc(OC)c1`, the activation in test [1] is 0.49%; in test [2], -30.1%; in [3], -29%; in [5], -3.82%. Further, the inhibition (commonly the change of the read-out against control, counted positive when it falls) was -9.95% in test [4], 99.6% (active) in test [6] and 90.3% (active) in test [7].
Turning to `CC(=O)c1ccc(Oc2cc(C)nc(-n3nc(C)cc3C)n2)cc1`, the inhibition is 63.5% (active) in [8] and 57.9% (active) in [9].
`CN(c1ccc2nc3ccccc3c(=O)n2n1)C1CCCCC1`: the inhibition in test [8] is 72.9% (active); in test [9], 9.18%; in test [10] it was 59.8% (active); in test [11], 48.9% (active); in test [12] it was -5.95%; in test [13], 23.2%. Also, the inhibition in test [6] was 43.9%; in test [7], 10.8%; in [14], 59.8% (active); in [15], 14.8%; in [16], 57.6% (active); in [17], 18%. For the same compound, the inhibition in test [18] is 50.9% (active); in [19] it was 86% (active); in test [20], 64.8% (active); in test [21] it was 87.9% (active).
As for `O=C(NCc1ccccc1)c1ccc(S(=O)(=O)Nc2cccc(C(F)(F)F)c2)cc1`, the activation in test [1] was 10.8%; in test [2] it was 17%; in test [3], 12%; in test [5], 19.8% (active). In addition, the inhibition in [4] was 16.6%.
On to `CSc1nc(N(C)NC(=O)c2cccc(C)c2)c2ccccc2n1`, for which the inhibition in test [8] was 88.7% (active); in test [9], 73.4% (active).
Consider `O=C(Nc1ccccc1)c1nnsc1S(=O)(=O)c1ccc(Cl)cc1`, for which the inhibition was 45.8% (active) in test [22]; 66.7% (active) in test [23]; 116% (active) in test [24]; 37.5% in test [25]; 65.2% (active) in test [26]; 10.3% in test [27].
Turning to `CC(Nc1ccccc1)c1cccnc1` (centres undefined), the activation in test [1] was 2.4%; in test [2], -7.91%; in test [3] it was -5.76%; in test [5] it was 17.8% (active). Besides, the inhibition in test [4] is 2.7%.
Turning to `CCn1c(SCC(=O)Nc2nccs2)nnc1-c1ccncc1`, the figures for the inhibition in [8] and in test [9] were 3.83% and 8.72%, respectively.
As to `O=C1C=C(c2ccc(Cl)cc2)C(=O)N1Nc1ccccc1`, the inhibition in test [24] was 119% (active); in [25], 63% (active); in test [26] it was 90.3% (active); in test [27] it was 14.8% (active).
Regarding `CC1CC2=C(CC1/C=N/NC(N)=S)C(C)(C)CCC2` (centres undefined), the inhibition in test [24] was 67.8% (active); in test [25], 7.02%; in test [10], 50.9% (active); in test [11] it was 30.1% (active); in [12] it was 32.9%; in test [13], 33.7% (active).
With `CCOC(=O)CSC1=C(C#N)C(c2sccc2C)CC(=O)N1` (centres undefined), the inhibition in test [8] was 63.3% (active); in [9], 57.3% (active).
In the same order, the values of `COc1ccc(Nc2cc(C)nc(-n3nc(C)cc3C)n2)cc1` are 78.8% (active) and 60.9% (active).

For the origin of these results see PubChem BioAssay.
